High-throughput results deposited in PubChem BioAssay by National Center for Advancing Translational Sciences (NCATS).
FEN1 inhibitor: human FEN1 inhibition; hit rate 0.35% among 390,000; Potency, µM (titrated, usually from 114 µM), inactives show at the top dose activity change, negative = inhibition, actives largely listed as inhibitors; Recombinant FEN1 flap cleavage, fluorescence, 15 min; AID 588795; note: % is set by controls: 0 for no effect and ±100 for the full control effect; nearly all actives have a fitted effect of over 65% in size
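Read-out was taken twice, immediately and after 15 min, following addition of 50 nM substrate to 10 nM FEN1 that had sat with test compound for 15 min at room temperature. Curves came from a four-parameter Hill model.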
WRN helicase inh: blocks human WRN helicase; Q14191; WRN helicase unwinding, fluorescent forked duplex, kinetic; Potency, µM (titrated, usually from 114 µM), without a hit: at the top dose activity change, negative = inhibition, hits mostly inhibitors; hit rate 0.46% among 360,000; note: % is set by controls: 0 for no effect and ±100 for the full control effect; nearly all actives have a fitted effect of over 55% in size
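Kinetic fluorescence helicase assay: unwinding of a quenched forked DNA duplex (100 nM final) with 2 mM ATP final raises red fluorescence (525/598 nm). Compounds sat 15 min at room temperature with 20 nM WRN beforehand.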
POLK inh: inhibitors of human DNA polymerase kappa. purified Pol kappa, fluorescent DNA synthesis assay, 10 min. Potency, µM (series often up to 107 µM), inactives show top-dose activity, negative = inhibition, actives largely listed as inhibitors. hit rate 0.53% among 400,000. AID 588579; note: % is set by controls: 0 for no effect and ±100 for the full control effect
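Activity was followed as the change in fluorescence between reads at 0 and 10 min after starting the reaction with 50 nM substrate. Beforehand, 10 nM polymerase had been preincubated with compound for 15 min at room temperature.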
POLB inh: inhibitors of human DNA polymerase beta. P06746. Pol beta primer extension/strand displacement, fluorescence kinetic. Potency, µM (doses to about 114 µM), inactives show at the top dose activity change, negative = inhibition, usual class: inhibitors. hit rate 1.3% among 340,000. AID 485314; note: % is set by controls: 0 for no effect and ±100 for the full control effect
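10 nM enzyme + cpd, 15 min RT; start with substrate 50 nM final; read 0 min and after 10 min RT. Corrected, normalized data; 4-parameter Hill curve fit.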
POLH inh: inhibitors of human DNA polymerase eta. recombinant Pol eta, fluorescent DNA replication assay. hit rate 1.2% among 390,000. Potency, µM (series often up to 114 µM), without a hit: at the top dose activity change, negative = inhibition, usual class: inhibitors; note: % is set by controls: 0 for no effect and ±100 for the full control effect
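Pol eta (10 nM) was preincubated with compounds for 15 min at room temperature, after which fluorescent replication substrate (50 nM final) was added to start the reaction. Fluorescence was read kinetically at 0 and 10 min.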
Pol iota inh: blocks human DNA polymerase iota activity. Pol iota fluorescent replication assay, 10 min. Potency, µM (top dose mostly 115 µM), inactives show at the top dose activity, negative = inhibition, hits mostly inhibitors. hit rate 1% among 390,000
Target sequence (Q9UNA4 whole entry, looked up): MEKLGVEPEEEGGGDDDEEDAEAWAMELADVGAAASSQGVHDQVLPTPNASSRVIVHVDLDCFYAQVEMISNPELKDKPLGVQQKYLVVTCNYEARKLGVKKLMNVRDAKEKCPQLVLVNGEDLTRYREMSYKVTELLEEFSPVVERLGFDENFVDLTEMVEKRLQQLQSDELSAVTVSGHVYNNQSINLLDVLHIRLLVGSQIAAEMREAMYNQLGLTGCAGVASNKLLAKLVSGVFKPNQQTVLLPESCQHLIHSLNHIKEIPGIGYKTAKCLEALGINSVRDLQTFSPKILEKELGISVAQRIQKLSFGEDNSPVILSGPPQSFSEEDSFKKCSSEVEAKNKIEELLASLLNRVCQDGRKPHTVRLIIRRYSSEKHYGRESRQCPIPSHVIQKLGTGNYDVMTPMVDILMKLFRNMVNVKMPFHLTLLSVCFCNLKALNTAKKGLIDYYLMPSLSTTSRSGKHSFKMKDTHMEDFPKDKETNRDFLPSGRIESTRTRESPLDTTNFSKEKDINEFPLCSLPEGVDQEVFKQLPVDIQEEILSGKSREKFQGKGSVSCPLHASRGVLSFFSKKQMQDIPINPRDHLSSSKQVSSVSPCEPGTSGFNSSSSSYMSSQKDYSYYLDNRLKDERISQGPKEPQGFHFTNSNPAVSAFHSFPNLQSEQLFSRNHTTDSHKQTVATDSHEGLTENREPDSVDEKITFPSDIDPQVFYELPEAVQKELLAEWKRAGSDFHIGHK
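Pol iota at 10 nM preincubated 15 min with compounds at room temperature; reaction started with fluorescent substrate, 50 nM final. Fluorescence read kinetically at 0 and 10 min; buffer-only wells as negative control.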
The depositor's hits bear a star; u = inconclusive; x = no result shown; ! = not confirmed by another sample; [ ] = another dose, or the depositor's remark. Hits are enriched below; roughly 2.4% of the tested compounds scored in any of these assays. Calls come from the whole dose curve; as a rule, active = well fitted curve in the direction sought with a large enough effect; inconclusive = small, poorly fitted or top-dose-only effect, or another doubt; inactive = no such curve, though single readings can be large; an effect the other way counts as inactive or inconclusive. Potency is the fitted concentration of half-maximal effect.

SMILES | FEN1 inhibitor | WRN helicase inh | POLK inh | POLB inh | POLH inh | Pol iota inh
Nc1cccc2nc3ccccc3cc12 | -2.5% | 1.7% | 8.0% | 8.91µM* | 14.1% | -14.7%
O=C(CSc1n[nH]c(-c2ccc(F)cc2)n1)NCc1ccccc1Cl | 7.7% | x | -4.0%[60.1 µM] | 4.0% | -11.7% | -10.4%
CCc1c2c(nc3ccc4c(c13)OCCO4)-c1nc3ccccc3c(=O)n1C2 | 8.2% | x | -18.4% | x | x | -6.5%
C=CCn1c(SCC(=O)NC2CCCC2)nnc1-c1cccnc1 | -3.7% | -2.8% | -6.8% | -6.9% | -1.3% | 39.0%
O=C(CSc1nnc(SCc2cccc3ccccc23)s1)N/N=C/c1c[nH]c2ccccc12 | 8.6% | -9.6% | 1.3% | 4.7% | -18.5% | 6.8%
COc1cc(/C=C2\C(=N)N3N=CSC3=NC2=O)cc(Br)c1OC(=O)c1ccco1 | -4.2% | -5.2% | -13.7% | u | 79.4µM* | u
CCOC(=O)C1CCN(c2ncnc3c2cnn3-c2ccc(OC)cc2)CC1 | -7.2% | -19.5% | -22.8% | 50.1µM* | -7.0% | 10.8%
Nc1ccc(O)c([N+](=O)[O-])c1 | -17.0% | -5.2% | -23.7% | x | -12.7% | 79.4µM*
CCc1cccc(CC)c1NC(=O)CCS(=O)(=O)c1ccc(Br)s1 | 6.1% | x | -4.1% | 20µM* | -11.7% | 1.6%
Cn1cccc1Cc1nnc(SCC(=O)NCc2ccco2)n1CCc1ccccc1 | 0.3% | u | u | u | -29.4% | 22.4µM*
Cc1cc(C)c2nc3c(c(C(=O)O)c2c1)CCC3 | 8.4% | -18.6%[57.1 µM] | -20.5% | 17.8µM* | 14.1µM* | u
O=c1cc2nc(-c3ccccc3F)nc(SCc3ccc(Br)cc3)n2[nH]1 | 4.0% | x | u | 31.6µM* | u | u
CN(C)[C@H]1C(=O)C(C(=O)NCN2CCCC2)=C(O)[C@]2(O)C(=O)C3=C(O)c4c(O)cccc4[C@@](C)(O)[C@H]3C[C@@H]12 | x | x | 4.74µM* | x | x | x
CCN(CCCNC(=O)c1cc2c(Cl)nc3ccccc3c2s1)Cc1ccccc1 | u | x | -2.7% | 0.1% | -15.1% | 11.0%
N#Cc1cc(N2CCCCC2)c([N+](=O)[O-])cc1C#N | 20.7% | 4.1% | -10.4%[60.1 µM] | 2.1% | -5.2% | -10.7%
Cn1c(SCC(=O)NCc2ccco2)nc2ccccc2c1=O | -7.4% | 1.3% | -9.9% | 38.9% | -1.7% | 26.1%
CCOC(=O)c1cc(-c2ccccc2)n(CCC(=O)NCCc2ccc(C)cc2)c1C | 0.2% | x | -16.1%[60.1 µM] | 1.8% | -3.1% | u
COc1cc(/C=N/NC(=O)c2ccc(=O)[nH]n2)ccc1O | -8.3% | -21.1% | u | 20µM* | u | 100µM*
Cn1ncc(N=Cc2ccccc2)c1C(N)=O | -0.4% | -12.7% | -10.0% | 0.9% | u | 9.0%
CSCc1nc2sc(C(=O)Nc3nc(C)cs3)c(C)c2c(=O)[nH]1 | 2.1% | -5.4%[11.6 µM] | -25.3% | -2.5% | 31.6µM* | u
CCCNC(=O)c1nnsc1S(=O)c1ccc(Cl)cc1 (stereo not drawn) | u | 20µM* | -10.8% | -2.9% | 2.4% | 48.7%
Cc1cc(C(=O)Nc2sc3c(c2C#N)CCC3)no1 | 7.7% | -1.6%[11.6 µM] | -42.3% | u | 79.4µM* | u
Nc1ccc(C(=O)O)cc1 | -1.4% | 7.5% | 13.6% | x | -12.8% | 35.4%
CCOc1ccc2nc(N3CCCC(C(=O)Nc4ccc(Br)c(C)c4)C3)sc2c1 (stereo not drawn) | 2.1% | x | -16.6% | -13.8% | -15.4% | 18.6%
CCc1ccccc1NC(=O)Cn1c(=O)n(CC(=O)NCCc2ccccc2)c(=O)c2ccccc21 | -1.8% | x | 5.2% | 27.5% | 3.8% | 6.5%
SMILES | FEN1 inhibitor | WRN helicase inh | POLK inh | POLB inh | POLH inh | Pol iota inh
Cn1c2ccccc2c(=O)c2c(=O)n(C3CCCCC3)c(-c3cccs3)nc21 | 56.2µM* | -14.0%[57.1 µM] | 12.4% | 38.5% | -6.8% | 56.9%
O=C(Cc1ccc(S(=O)(=O)N2CCOCC2)s1)NCC1CCCCC1 | 2.9% | -11.5% | -29.1% | u | u | -16.8%
O=C(Nc1ccc(-c2nnc(-c3ccccc3)o2)cc1)C(F)(F)F | -0.7% | -1.9% | -15.9% | 29.3% | 10.0% | 5.4%
Cc1cc(C)cc(NS(=O)(=O)c2ccc3[nH]cc(C(=O)N4CCCC4)c(=O)c3c2)c1 | -0.5% | x | -31.8% | 0.5% | -6.4% | 38.4%
Nc1cccc2c1C(=O)N(C(=O)/C=C/c1cccc(Br)c1)C2=O | -8.8% | -28.1% | -8.1% | 9.4% | u | 11.2µM*
O=C(O)Cc1ccc(NC(=O)C2CC=CCC2C(=O)O)cc1 (stereo not drawn) | x | x | x | 22.4µM* | x | x
CN1CCc2c(sc3c2C(=O)NC(c2ccc(C(C)(C)C)cc2)N3)C1 (stereo not drawn) | -7.9% | x | -12.0% | -12.0% | -17.3% | 68.4%
COC(=O)CCC(=O)OC1(C)C(=O)C2=COC(c3ccc(OC)cc3)=CC2=C(Br)C1=O (stereo not drawn) | 35.5µM* | u | 25.1µM* | 22.4µM* | 10µM* | 12.6µM*
CCN(CC)C(=O)N1CCN(/[N+]([O-])=N/Oc2ccc([N+](=O)[O-])cc2[N+](=O)[O-])CC1 | u | x | 0.3% | x | x | u
O=C(c1ccc2ncsc2c1)N1CCCCC1 | -0.4% | -2.4% | -6.3% | 11.0% | -11.5% | -1.6%
COc1ccccc1NC(=O)Nc1cnccn1 | -0.4% | -1.6% | -12.8% | -20.4% | -1.1% | 29.9%
Cn1cccc1-c1nc2ccc(NC(=O)c3ccco3)cc2[nH]1 | -13.1% | -12.3% | -10.6% | -18.8% | -1.6% | -1.9%
CCOc1cccc(-c2nn3c(-c4ccco4)nnc3s2)c1 | -10.9% | -4.3% | 5.4% | 7.3% | 20µM* | 22.1%
COc1ccc(NC(=O)CN(C)C(=O)c2cc(-c3ccccc3)nc3ccccc23)cc1 | -17.9% | -7.7% | -8.7% | x | -14.1% | 0.6%
CCOc1ccc2nc(NC(=O)CSc3nc(-c4ccccc4)c(C#N)c(=O)[nH]3)sc2c1 | -10.7% | u | -19.1% | -26.9% | 50.1µM* | u
Cc1cccc(-n2c(C)cc(/C=C3\C(=N)N4N=C(CC(C)C)SC4=NC3=O)c2C)c1 | -6.6% | 5.3% | -6.5% | 3.1% | -17.5% | -6.3%
OCC1OC([S-])[C@H](O)C(O)C1O.[Au+] (stereo partly drawn) | x | x | 5.01µM* | x | x | x
Cc1ccsc1/C=N/n1c(-c2cc(-c3ccccc3)n[nH]2)n[nH]c1=S | -34.2% | -34.6% | u | 11.2µM* | u | u
